# Among all 5,500 compounds or so, about 2,000 (36%) were called active. Inconclusive results (about 18%) are left out. Some of the results follow. Values without a mark were called inactive. Cut-off read from the data, not from the text of the source: active = normalized growth mostly below about 0.91 (no sharp cut-off); inconclusive = no clear call, values can overlap the other calls; inactive = mostly above about 0.92.
# Test: chemical genetic growth profiling, strain panel (AID 1159580);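 note: tested at 20 µM; growth read once vehicle control cultures reached saturation at 30 °C; 1 = growth at the plate median or of vehicle wells; lower values mean less growth of the strain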
# Conditions: S. cerevisiae deletion strains, growth OD
compound,measurement,setting,value
CN1CCC(=C2c3ccccc3CCc3sccc32)CC1,normalized growth,"locus YAL021C, strain ccr4, stronger effect = lower value",0.91
same,normalized growth,"locus YAL026C, strain drs2, stronger effect = lower value",0.956
same,normalized growth,"locus YAL030W, strain snc1, stronger effect = lower value",0.987
same,normalized growth,"locus YBL061C, strain skt5, stronger effect = lower value",0.967
same,normalized growth,"locus YBR009C, strain hhf1, stronger effect = lower value",0.986
same,normalized growth,"locus YBR023C, strain chs3, stronger effect = lower value",0.969
same,normalized growth,"locus YBR171W, strain sec66, stronger effect = lower value",0.961
same,normalized growth,"locus YBR231C, strain swc5, stronger effect = lower value",0.965
same,normalized growth,"locus YBR279W, strain paf1, stronger effect = lower value",0.959
same,normalized growth,"locus YCL011C, strain gbp2, stronger effect = lower value",0.958
same,normalized growth,"locus YCL016C, strain dcc1, stronger effect = lower value",0.948
same,normalized growth,"locus YCL069W, strain vba3, stronger effect = lower value",0.977
same,normalized growth,"locus YCR088W, strain abp1, stronger effect = lower value",0.979
same,normalized growth,"locus YDL005C, strain med2, stronger effect = lower value",0.968
same,normalized growth,"locus YDL040C, strain nat1, stronger effect = lower value",0.98
same,normalized growth,"locus YDR001C, strain nth1, stronger effect = lower value",0.96
same,normalized growth,"locus YDR069C, strain doa4, stronger effect = lower value",0.905
same,normalized growth,"locus YDR137W, strain rgp1, stronger effect = lower value",1.08
same,normalized growth,"locus YDR159W, strain sac3, stronger effect = lower value",0.952
same,normalized growth,"locus YDR195W, strain ref2",0.954
same,normalized growth,"locus YDR297W, strain sur2, stronger effect = lower value",0.976
same,normalized growth,"locus YDR334W, strain swr1, stronger effect = lower value",0.972
same,normalized growth,"locus YDR335W, strain msn5, stronger effect = lower value",0.949
same,normalized growth,"locus YDR392W, strain spt3, stronger effect = lower value",0.93
same,normalized growth,"locus YEL003W, strain gim4, stronger effect = lower value",0.982
same,normalized growth,"locus YEL037C, strain rad23, stronger effect = lower value",0.975
same,normalized growth,"locus YEL061C, strain CIN8 (second series), stronger effect = lower value",0.967
same,normalized growth,"locus YER015W, strain faa2, stronger effect = lower value",0.967
same,normalized growth,"locus YER016W, strain bim1, stronger effect = lower value",0.995
same,normalized growth,"locus YER111C, strain swi4, stronger effect = lower value",0.954
same,normalized growth,"locus YER155C, strain BEM2 (second series), stronger effect = lower value",0.933
same,normalized growth,"locus YFR010W, strain ubp6, stronger effect = lower value",0.961
same,normalized growth,"locus YGL167C, strain pmr1, stronger effect = lower value",0.969
same,normalized growth,"locus YGL173C, strain kem1, stronger effect = lower value",0.972
same,normalized growth,"locus YGL227W, strain vid30, stronger effect = lower value",0.941
same,normalized growth,"locus YGL240W, strain doc1, stronger effect = lower value",0.998
same,normalized growth,"locus YGL253W, strain hxk2, stronger effect = lower value",0.977
same,normalized growth,"locus YHR013C, strain ard1, stronger effect = lower value",0.842 (active)
same,normalized growth,"locus YHR027C, strain rpn1, stronger effect = lower value",0.954
same,normalized growth,"locus YHR030C, strain SLT2, stronger effect = lower value",0.943
same,normalized growth,"locus YHR079C, strain IRE1, stronger effect = lower value",0.97
same,normalized growth,"locus YHR142W, strain chs7, stronger effect = lower value",0.951
same,normalized growth,"locus YJL092W, strain hpr5, stronger effect = lower value",0.975
same,normalized growth,"locus YJL095W, strain BCK1 (second series), stronger effect = lower value",0.973
same,normalized growth,"locus YJL095W, strain BCK1, stronger effect = lower value",1.02
same,normalized growth,"locus YJL115W, strain asf1, stronger effect = lower value",0.922
same,normalized growth,"locus YJL129C, strain trk1, stronger effect = lower value",0.967
same,normalized growth,"locus YJL154C, strain vps35, stronger effect = lower value",0.968
same,normalized growth,"locus YJL164C, strain tpk1, stronger effect = lower value",0.968
same,normalized growth,"locus YJL166W, strain qcr8, stronger effect = lower value",0.98
same,normalized growth,"locus YJR066W, strain TOR1, stronger effect = lower value",0.941
same,normalized growth,"locus YKL160W, strain elf1, stronger effect = lower value",0.935
same,normalized growth,"locus YKR026C, strain gcn3, stronger effect = lower value",0.966
same,normalized growth,"locus YKR091W, strain srl3, stronger effect = lower value",0.964
same,normalized growth,"locus YLL001W, strain dnm1, stronger effect = lower value",0.987
same,normalized growth,"locus YLL026W, stronger effect = lower value",0.982
same,normalized growth,"locus YLL041C, strain sdh2, stronger effect = lower value",0.961
same,normalized growth,"locus YLR027C, strain aat2, stronger effect = lower value",0.95
same,normalized growth,"locus YLR113W, strain HOG1, stronger effect = lower value",1.01
same,normalized growth,"locus YLR221C, strain rsa3, stronger effect = lower value",0.997
same,normalized growth,"locus YLR258W, strain gsy2, stronger effect = lower value",0.966
same,normalized growth,"locus YLR262C, strain YPT6 (second series), stronger effect = lower value",1.01
same,normalized growth,"locus YLR320W, strain mms22, stronger effect = lower value",0.98
same,normalized growth,"locus YLR342W, strain FKS1, stronger effect = lower value",0.973
same,normalized growth,"locus YLR357W, strain rsc2, stronger effect = lower value",0.946
same,normalized growth,"locus YLR370C, strain arc18, stronger effect = lower value",0.96
same,normalized growth,"locus YLR384C, strain iki3, stronger effect = lower value",0.967
same,normalized growth,"locus YML120C, strain ndi1, stronger effect = lower value",0.97
same,normalized growth,"locus YMR058W, strain fet3, stronger effect = lower value",0.955
same,normalized growth,"locus YMR125W, strain sto1, stronger effect = lower value",0.933
same,normalized growth,"locus YMR129W, stronger effect = lower value",0.979
same,normalized growth,"locus YMR205C, strain PFK2, stronger effect = lower value",0.958
same,normalized growth,"locus YMR231W, strain pep5, stronger effect = lower value",0.979
same,normalized growth,"locus YNL071W, strain lat1, stronger effect = lower value",0.958
same,normalized growth,"locus YNL183C, strain NPR1, stronger effect = lower value",0.97
same,normalized growth,"locus YNL209W, strain ssb2, stronger effect = lower value",0.962
same,normalized growth,"locus YNL248C, strain rpa49, stronger effect = lower value",0.955
same,normalized growth,"locus YNL322C, strain KRE1 (second series), stronger effect = lower value",0.936
same,normalized growth,"locus YNR049C, strain mso1, stronger effect = lower value",0.97
same,normalized growth,"locus YOR001W, strain rrp6, stronger effect = lower value",0.948
same,normalized growth,"locus YOR070C, strain gyp1, stronger effect = lower value",0.98
same,normalized growth,"locus YOR080W, strain dia2, stronger effect = lower value",0.975
same,normalized growth,"locus YOR083W, strain WHI5, stronger effect = lower value",0.913
same,normalized growth,"locus YOR106W, strain vam3, stronger effect = lower value",0.889
same,normalized growth,"locus YOR231W, strain MKK1, stronger effect = lower value",0.969
same,normalized growth,"locus YOR265W, strain rbl2, stronger effect = lower value",0.969
same,normalized growth,"locus YOR270C, strain vph1, stronger effect = lower value",0.872
same,normalized growth,"locus YOR290C, strain snf2, stronger effect = lower value",0.916
same,normalized growth,"locus YPL051W, strain arl3, stronger effect = lower value",0.956
same,normalized growth,"locus YPL078C, strain atp4, stronger effect = lower value",0.957
same,normalized growth,"locus YPL106C, strain sse1, stronger effect = lower value",0.942
same,normalized growth,"locus YPL240C, strain hsp82, stronger effect = lower value",0.967
same,normalized growth,"locus YPL256C, strain CLN2, stronger effect = lower value",0.963
